# Test results taken from PubChem BioAssay (Tox21).
# Inconclusive results are not listed. Where a call stands in place of a potency, no number is given. The source made the active and inactive calls. Calls come from the whole dose curve; as a rule, active = well fitted activation curve with a large enough effect; inconclusive = small, poorly fitted or top-dose-only effect; inactive = flat fitted curve, though single readings scatter. Non-standard residues stand in square brackets, D forms with d. Residues, ends and D or L forms follow the SMILES beside them. Orn = NCCC[C@H](N)C(=O)O
# Experiment: qHTS assay to identify small molecule phospholipidosis (PLD) inducers (AID 1259344)
# Settings: HepG2 phospholipidosis, LipidTOX Red imaging, 24 h; series mostly up to 38.3 µM
# Procedure, shortened: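 Phospholipid accumulation was scored by imaging: fixed, Hoechst-counterstained HepG2 cells stained with LipidTOX Red after 24 h compound exposure at 37 C. Read-outs were pit count and pit intensity per well or per cell, with amiodarone and DMSO controls.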
row,Structure (SMILES),Potency
1,NCC[C@H](O)C(=O)N[C@@H]1C[C@H](N)[C@@H](O[C@H]2O[C@H](CN)CC[C@H]2N)[C@H](O)[C@H]1O[C@H]1O[C@H](CO)[C@@H](O)[C@H](N)[C@H]1O,inactive
2,O=C(O)/C=C/C(=O)Nc1ccc(S(=O)(=O)Nc2nccs2)cc1,inactive
3,CCCCCCCCCCCCCCCC(=O)OC[C@H](COP(=O)([O-])OCC[N+](C)(C)C)OC(=O)CCCCCCCCCCCCCCC,inactive
4,CCN(CC)C(=O)[C@]1(c2ccccc2)C[C@@H]1CN,inactive
5,CC(C)OC(=O)Nc1ccc2nc(-c3cscn3)[nH]c2c1,inactive
6,O=C1CCC(c2ccc(-n3ccnc3)cc2)=NN1,inactive
7,OCl,inactive
8,O=C(O)COc1ccc(C(=O)c2cccs2)c(Cl)c1Cl,inactive
9,CN1[C@@H](CC(=O)c2ccccc2)CCC[C@H]1C[C@H](O)c1ccccc1,inactive
10,C[C@]12O[C@H](C[C@]1(O)CO)n1c3ccccc3c3c4c(c5c6ccccc6n2c5c31)CNC4=O,inactive
11,C/C=C/C1=C(C(=O)O)N2C(=O)[C@@H](NC(=O)[C@H](N)c3ccc(O)cc3)[C@H]2SC1,inactive
12,CC/C=C\C/C=C\C/C=C\C/C=C\C/C=C\C/C=C\CCC(=O)O,inactive
13,C[C@H](O)CN(C)C,inactive
14,CC(C)C[C@@H]1NC(=O)[C@H](CCCN)NC(=O)[C@H](C(C)C)NC(=O)[C@@H]2CCCN2C(=O)[C@@H](Cc2ccccc2)NC(=O)[C@H](CC(C)C)NC(=O)[C@H](CCCN)NC(=O)[C@H](C(C)C)NC(=O)[C@@H]2CCCN2C(=O)[C@@H](Cc2ccccc2)NC1=O (cyclo(V[Orn]L[dF]PV[Orn]L[dF]P)),inactive
15,N#Cc1c(N(CC(=O)O)CC(=O)O)sc(C(=O)O)c1CC(=O)O,inactive
16,CC1(C)S[C@@H]2[C@H](NC(=O)[C@H](N)c3ccc(O)cc3)C(=O)N2[C@H]1C(=O)O,inactive
17,O=C(O)[C@H]1CN(C/C=C/P(=O)(O)O)CCN1,inactive
18,COC(=O)C[C@](O)(CCCC(C)(C)O)C(=O)O[C@@H]1C(OC)=CC23CCCN2CCc2cc4c(cc2[C@H]13)OCO4 (some centres undefined),inactive
19,C1CCc2nnnn2CC1,inactive
20,O=C(O)Cc1nn(Cc2ccc(Br)cc2F)c(=O)c2ccccc12,inactive
21,CO[C@H](C(=O)[C@@H](O)[C@@H](C)O)C1Cc2cc3cc(O[C@H]4C[C@@H](O[C@H]5C[C@@H](O)[C@H](O)[C@@H](C)O5)[C@@H](O)[C@@H](C)O4)c(C)c(O)c3c(O)c2C(=O)[C@H]1O[C@H]1C[C@@H](O[C@H]2C[C@@H](O[C@H]3C[C@](C)(O)[C@H](O)[C@@H](C)O3)[C@H](O)[C@@H](C)O2)[C@H](O)[C@@H](C)O1 (some centres undefined),inactive
22,NC(N)=NCc1cccc(I)c1,inactive
23,O=C(O)c1ccccc1O,inactive
24,N[C@H](CO)C(=O)O,inactive
